# Hits are enriched below; roughly 3.6% of the tested compounds scored in any of these assays.
# Pf apPOL inh – Pf-apPOL DNA polymerase inhibition; Recombinant Pf-apPOL, molecular beacon fluorescence, 1.5 h; inhibition, % at 10 µM; 210,000 compounds, 0.25% hits
# mHTT-CaM PPI inh – inhibitors of human mutant huntingtin-calmodulin interaction; P42858; inhibition, % at 15 µM; 190,000 compounds, 3.6% hits; AlphaScreen His-mHTT/GST-CaM binding, luminescence;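 note: 0% = both proteins with DMSO and 100% = one protein alone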
# An asterisk follows results filed as active; i = inactive; x = no result given; ! = not active in a repeat. Cut-off read from the data, not from the text of the source: active = inhibition above about 50%; inactive = the rest.
SMILES,Pf apPOL inh,mHTT-CaM PPI inh
CCCC1c2cccn2CCN1C(=O)Nc1cccc(C(F)(F)F)c1 (stereo not drawn),-4,55*
Cc1ccc(C(=O)N2CCC3(C2)Nc2cccnc2NC3=NC(C)(C)C)cn1 (stereo not drawn),-5,-1
C=CCSc1nnc2c(n1)OC(c1ccc(OC)cc1)N(C(C)=O)c1ccccc1-2 (stereo not drawn),2,37
O=[N+]([O-])c1ccc(O)c(N=Cc2sc3ccccc3c2O)c1,-5,43
O=C(CSc1ccc(Cl)cc1)Nc1ccccc1N1CCOCC1,0,-4
O=C(Cn1c(-c2ccccc2F)nc2ccccc2c1=O)Nc1ccc(F)c(Cl)c1,-1,91*
NC1=NNC(c2ccccc2)=CS1,-2,53*
COC(=O)C1CN(Cc2ccc(F)cc2)CCS(=O)(=O)N1Cc1ccc(C(F)(F)F)cc1 (stereo not drawn),-3,69*
CC(=O)NC(c1ccc(C)cc1)c1ccc2cccnc2c1O (stereo not drawn),-1,100*
Cc1ccc(OCC(=O)N2CCN(c3nc(CN4CCCCC4)cs3)CC2)cc1,1,38
c1coc(-c2nc3sc(-c4ccco4)nc3s2)c1,-18,100*
O=C(NCCc1ccccc1)N1CCC2(CC1)Nc1cc(F)ccc1-n1cccc12,-4,56*
CCC(=O)Nc1nc(C)c(-c2csc(Nc3ccccn3)n2)s1,0,41
COc1ccc(C(=O)Nc2ccccc2C(=O)Nc2ccccc2C(=O)O)cc1,-7,84*
O=C1Nc2ccc(F)cc2/C1=C/c1ccccc1F,-7,21
C=CSc1sc(Cl)c(N2CCOCC2)c1[N+](=O)[O-],0,34
CCC(=O)N1CCc2c(C(=O)NC3CCCCC3)cccc21,0,-2
CCc1ccc(NC(=O)CSc2nnc(-c3ccco3)o2)cc1,-9,0
O=C(NC1CCCCCC1)c1csc(-c2ccc(N3CCCC3)nc2)n1,-2,-11
CC(C)(C)C1OC(C(O)(c2ccccc2)c2ccccc2)C(C(O)(c2ccccc2)c2ccccc2)O1 (stereo not drawn),-7,x
COc1ccc(-n2nc(C(=O)N3CCCc4ccccc43)c3ccccc3c2=O)c(OC)c1,-4,19
COCCNC(=O)C1CCCN(c2nccnc2Sc2ccccc2)C1 (stereo not drawn),-1,-3
CCn1cc(C(=O)Nc2ccc(C(=O)OC)cc2)c(=O)c2cc(Cl)ccc21,2,2
c1ccc(-c2cn(CCc3c[nH]c4ccccc34)nn2)cc1,-8,12
CCOc1ccc(C(C)NC(=O)c2cc(NC(C)=O)cc3nc(C)ccc23)cc1 (stereo not drawn),10,50
SMILES,Pf apPOL inh,mHTT-CaM PPI inh
O=S(=O)(Nc1ccc(F)cc1F)c1ccc2[nH]c3c(c2c1)CCCC3,-2,91*
Cc1ccc(S(=O)(=O)N(CC(=O)NCc2cccnc2)Cc2ccc(Cl)c(Cl)c2)cc1,-4,54*!
O=C(c1cccs1)N1CCN(c2ccc3nnc(-c4ccco4)n3n2)CC1,1,56*
N#CC(=Cc1c(Cl)cccc1Cl)S(=O)(=O)c1ccc(Cl)cc1,-5,x
Cc1nc(C)c(Cc2ccccc2C)c(N2CCN(C(=O)c3ccc(F)cc3)CC2)n1,-2,21
Cc1ccccc1NC1=C(N)C(=O)c2ccccc2C1=O,-8,59*
O=S(=O)(c1cccs1)n1nnc2ccccc21,-6,84*!
COc1ccc(CCC(=O)NCCCOc2cccc3cccnc23)cc1,-5,2
CCOc1ccc(NC2=CC(=NS(=O)(=O)c3ccc(OC)cc3)c3ccccc3C2=O)cc1,0,38
COc1cccc(CN2CCc3nc(Nc4ccc5c(c4)OCCO5)ncc3C2)c1OC,1,44
COc1ccc(C2SCCN2C(=O)c2ccc([N+](=O)[O-])cc2)cc1Br (stereo not drawn),0,21
Cc1nc(NC(=O)c2cccnc2)sc1C,-2,5
CCN(C(=O)c1oc(=O)c2ccccc2c1-c1ccc(C)cc1)c1ccccc1,5,14
O=c1[nH]cnc2c1nc(N1CCN(CCO)CC1)n2C1OC(CO)C(O)C1O (stereo not drawn),x,-2
O=[N+]([O-])c1ccccc1CNc1ccc(F)c(Cl)c1,11,47
Fc1ccc(-c2noc(-c3ccc(NCC4CCCO4)nc3)n2)cc1 (stereo not drawn),-5,-3
Cc1ccc(Cc2c(C)nc3c(C(=O)NC4CCCC4)c[nH]n3c2=O)cc1,6,75*
CCOc1ccccc1CN1CCC(c2nc3cccnc3n2CC)C1 (stereo not drawn),-5,18
COc1ccc(OC)c(NC(=O)C2CC(=O)N(CCc3c[nH]c4ccc(Cl)cc34)C2)c1 (stereo not drawn),1,81*
CCCCCNC(=O)c1ccc2c(c1)nc(C)n2-c1cc(OC)ccc1OC,-10,22
Cc1nc(CCNC(=O)C2CCCN2S(=O)(=O)c2ccc(Cl)cc2)cs1 (stereo not drawn),-3,-3

# High-throughput results (PubChem)
